In the supplement of paper PMC8285479:
Structures can show the parent of a compound that is named as a salt. ± gives the standard deviation of the averaged measurements. In all, about 1,900 compounds were measured (“normalised cell viability (NPI; 0 = phenylarsine oxide control, 1 = DMSO control)”: median about 1, lowest 2% from about 0.039 on). The entries come from a sample that favours the lowest values as a whole.

Tested on: NCI-H1944
Test: normalised cell viability (NPI; 0 = phenylarsine oxide control, 1 = DMSO control) (fraction of DMSO control); NCI-H1944 is a non-small cell lung cancer line; higher = more viable cells (less compound toxicity)
Details: 6 days
[1] = glucocorticoid arm: hydrocortisone 2.75 uM co-treatment, compound 1 µM
[2] = glucocorticoid arm: hydrocortisone 2.75 uM co-treatment, compound 5 µM
[3] = glucocorticoid arm: hydrocortisone 2.75 uM pre-treated 2 days and continued, compound 1 µM
[4] = glucocorticoid arm: hydrocortisone 2.75 uM pre-treated 2 days and continued, compound 5 µM
[5] = glucocorticoid arm: vehicle, compound 1 µM
[6] = glucocorticoid arm: vehicle, compound 5 µM
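Note: CTB read-out in 384-well plates, triplicate wells, NPI normalised per plate against 1 µM phenylarsine oxide (0) and 0.1% DMSO (1) controls.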

Compound	normalised cell viability [1]	normalised cell viability [2]	normalised cell viability [3]	normalised cell viability [4]	normalised cell viability [5]	normalised cell viability [6]
CCCCC1(C2CCCC2)Cc2cc(OCC(=O)O)c(Cl)c(Cl)c2C1=O (stereo in doubt) [R(+)-Butylindazone]	0.9903 ± 0.0064	0.958 ± 0.011	0.988 ± 0.01	0.965 ± 0.028	0.983 ± 0.006	0.9887 ± 0.004
O=C1NCCc2[nH]c(-c3ccncc3)cc21	1.02 ± 0.015	0.0894 ± 0.0076	0.9933 ± 0.0072	0.145 ± 0.006	0.916 ± 0.016	0.0151 ± 0.0021
O=C1NC(=O)/C(=C/c2ccc3nccc(-c4ccncc4)c3c2)S1	0.697 ± 0.026	0.836 ± 0.011	0.73 ± 0.039	0.848 ± 0.026	0.886 ± 0.023	0.932 ± 0.027
Cc1[nH]c(=O)c(C#N)cc1-c1ccncc1 [Milrinone]	0.996 ± 0.013	1.001 ± 0.0083	0.998 ± 0.0035	1.05 ± 0.081	0.9903 ± 0.009	0.993 ± 0.015
CCCCCCCCCCCCCCCCCC(=O)OC(CC(=O)O)C[N+](C)(C)C (racemic) [DL-Stearoylcarnitine chloride]	0.9967 ± 0.0042	0.906 ± 0.03	1.01 ± 0.019	0.993 ± 0.0017	1.013 ± 0.0058	0.99967 ± 0.00058
CNc1ncnc2c1ncn2[C@H]1C[C@H](OP(=O)(O)O)[C@@H](COP(=O)(O)O)O1	0.991 ± 0.0056	0.987 ± 0.029	1 ± 0.016	0.981 ± 0.027	0.996 ± 0.0061	0.9943 ± 0.0047
C[C@H](O)[C@H](O)[C@H]1CNc2nc(N)[nH]c(=O)c2N1 [(6R)-5,6,7,8-Tetrahydro-L-biopterin dihydrochloride]	1.02 ± 0.011	1.01 ± 0.026	0.923 ± 0.18	1.001 ± 0.009	1.02 ± 0.01	1.02
CN1CCc2c(cc(O)c(O)c2Cl)C(c2cccc(Cl)c2)C1 (configuration not stated)	1.006 ± 0.0063	1.03 ± 0.03	1.01 ± 0.039	1.017 ± 0.0058	1	1.013 ± 0.0058
CNC(=O)c1nn(C)c2c1C(C)(C)Cc1cnc(Nc3ccc(N4CCN(C)CC4)cc3)nc1-2	0.485 ± 0.019	0.306 ± 0.002	0.549 ± 0.019	0.424 ± 0.013	0.282 ± 0.0098	0.126 ± 0.0072
CN1CCN(c2ccc(OC(F)(F)F)c(Nc3ncc4c(n3)-c3c(c(C(N)=O)nn3CCO)CC4)c2)CC1	0.183 ± 0.025	0.146 ± 0.02	0.428 ± 0.025	0.556 ± 0.069	0.0347 ± 0.0042	0.0361 ± 0.0086
CCC(=O)Nc1cccc(Oc2nc(Nc3ccc(N4CCN(C)CC4)cc3OC)ncc2Cl)c1	1.07 ± 0.017	1.11 ± 0.01	1.057 ± 0.0058	1.07 ± 0.035	1 ± 0.011	1.01 ± 0.01
OCCn1cc(-c2cnc3nnn(Cc4ccc5ncccc5c4)c3n2)cn1	1 ± 0.01	1.02 ± 0.026	1.02 ± 0.015	1.02 ± 0.052	1.01 ± 0.011	1.02 ± 0.015
Cc1c(NC(=O)c2ccc(C(C)(C)C)cc2)cccc1-c1cn(C)c(=O)c(Nc2ccc(C(=O)N3CCOCC3)cc2)n1	1.017 ± 0.0058	1.03 ± 0.032	1.007 ± 0.0058	0.987 ± 0.022	1 ± 0.0087	1.006 ± 0.0063
CN1C2CCC1CC(NC(=O)c1nn(C)c3ccccc13)C2 (configuration not stated) [LY-278,584 maleate]	0.9863 ± 0.0067	0.977 ± 0.033	0.9957 ± 0.0075	1.03 ± 0.085	0.9753 ± 0.0051	0.9783 ± 0.0091
CC(C)NCC(O)COc1ccc(CC(N)=O)cc1 (racemic) [(±)-Atenolol]	0.987 ± 0.007	1.001 ± 0.0085	1.003 ± 0.0064	1.02 ± 0.021	1.005 ± 0.0092	1.01
NC(C(=O)O)C(O)C(=O)O (racemic) [DL-threo-beta-hydroxyaspartic acid]	1.01 ± 0.011	1.01 ± 0.028	1.01 ± 0.022	1.01 ± 0.018	1.003 ± 0.0061	1.001 ± 0.0081

Compound	normalised cell viability [1]	normalised cell viability [2]	normalised cell viability [3]	normalised cell viability [4]	normalised cell viability [5]	normalised cell viability [6]
CCCN(CCc1ccccc1)C1CCc2c(O)cccc2C1 (racemic) [(±)-PPHT hydrochloride]	0.986 ± 0.011	0.969 ± 0.03	1.05 ± 0.078	0.966 ± 0.02	1.007 ± 0.0058	1.003 ± 0.0058
Cl.N[C@@H](CCC(=O)O)C(=O)O [L-Glutamic acid hydrochloride]	1.013 ± 0.0058	1 ± 0.029	1.013 ± 0.0058	0.989 ± 0.027	1.023 ± 0.0058	1.02 ± 0.01
Clc1ccc(C(c2ccc(Cl)cc2)[n+]2ccn(CC(OCc3ccc(Cl)cc3Cl)c3ccc(Cl)cc3Cl)c2)cc1 (configuration not stated) [Calmidazolium chloride]	0.974 ± 0.035	0.00138 ± 0.00076	0.993 ± 0.012	-0.000224 ± 0.0015	1.002 ± 0.0072	0.00119 ± 0.00017
CN(CC[C@@H](Oc1ccc(C(F)(F)F)cc1)c1ccccc1)CC(=O)[O-].[Li+]	0.992 ± 0.0046	0.989 ± 0.011	0.99 ± 0.014	0.998 ± 0.018	0.979 ± 0.016	0.9777 ± 0.0035
NCCC[C@](N)(C(=O)O)C(F)F (racemic) [DL-alpha-Difluoromethylornithine hydrochloride]	0.9853 ± 0.0063	0.923 ± 0.021	0.9873 ± 0.0064	0.932 ± 0.011	0.9863 ± 0.0055	0.9817 ± 0.0032
O=C(CCCN1C(=O)c2cccc3cccc(c23)C1=O)NO [Nullscript]	0.981 ± 0.011	0.961 ± 0.029	1 ± 0.012	0.987 ± 0.018	1 ± 0.0082	1.01 ± 0.014
c1cc(CN2CCCNCCNCCCNCC2)ccc1CN1CCCNCCNCCCNCC1 [Plerixafor]	1 ± 0.018	1 ± 0.017	1.01 ± 0.011	0.996 ± 0.016	1.006 ± 0.0063	1.01 ± 0.013
CNCc1ccc(-c2[nH]c3cc(F)cc4c3c2CCNC4=O)cc1	0.982 ± 0.0036	1 ± 0.071	0.968 ± 0.0095	1.01 ± 0.022	0.989 ± 0.013	0.948 ± 0.022
CCCCc1nc2cc(/C=C/C(=O)NO)ccc2n1CCN(CC)CC [Pracinostat (SB939)]	0.9753 ± 0.004	0.00959 ± 0.0058	1 ± 0.0095	0.0658 ± 0.0071	0.686 ± 0.077	0.000852 ± 0.0004
Nc1ncnc2c1c(-c1cccc(OCc3ccccc3)c1)cn2C1CC(CN2CCC2)C1 (configuration not stated)	0.457 ± 0.025	0.366 ± 0.021	0.596 ± 0.0046	0.436 ± 0.062	0.939 ± 0.013	0.776 ± 0.039
O=C(NCCO)c1ccc2c(c1)nc(Nc1cccc(Cl)c1)c1ccncc12 [CK2 Inhibitor 2]	1.02 ± 0.022	0.854 ± 0.028	1.03 ± 0.015	1.07 ± 0.021	1.001 ± 0.0081	0.567 ± 0.033
CCCCC(=O)OCC(=O)[C@]1(O)Cc2c(O)c3c(c(O)c2[C@@H](O[C@H]2C[C@H](NC(=O)C(F)(F)F)[C@H](O)[C@H](C)O2)C1)C(=O)c1c(OC)cccc1C3=O [Valrubicin]	0.665 ± 0.04	0.868 ± 0.016	0.973 ± 0.016	0.982 ± 0.017	0.228 ± 0.017	0.374 ± 0.0045
CC(=O)[C@]1(O)Cc2c(O)c3c(c(O)c2[C@@H](O[C@H]2C[C@H](N)[C@H](O)[C@H](C)O2)C1)C(=O)c1ccccc1C3=O [Idarubicin hydrochloride; Idarubicin; 4-DMD HCl]	0.0183 ± 0.0037	1.06 ± 0.026	0.0494 ± 0.0094	1.033 ± 0.0058	0.00163 ± 0.00068	1.006 ± 0.0075
COc1cccc2c1C(=O)c1c(O)c3c(c(O)c1C2=O)C[C@@](O)(C(=O)CO)C[C@@H]3O[C@H]1C[C@H](N)[C@H](O)[C@H](C)O1 [Doxorubicin hydrochloride; 4'-Epiadriamycin; Doxorubicin HCl]	0.454 ± 0.36	0.288 ± 0.3	0.754 ± 0.26	0.484 ± 0.48	0.178 ± 0.17	0.129 ± 0.14
COc1cccc2c1C(=O)c1c(O)c3c(c(O)c1C2=O)C[C@@](O)(C(C)=O)C[C@@H]3O[C@H]1C[C@H](N)[C@H](O)[C@H](C)O1 [Daunorubicin hydrochloride; Daunorubicin HCl]	0.0398 ± 0.0066	1.05 ± 0.011	0.587 ± 0.027	1.013 ± 0.0058	0.0031 ± 0.0017	1.007 ± 0.0058
CC(=O)[C@]1(O)Cc2c(O)c3c(c(O)c2[C@@H](O[C@H]2C[C@H](N)[C@H](O)[C@H](C)O2)C1)C(=O)c1ccccc1C3=O [Idarubicin hydrochloride]	0.00497 ± 0.00094	0.0017 ± 0.0005	0.00532 ± 0.0009	0.024 ± 0.0063	0.00471 ± 0.00071	0.00231 ± 0.00037
